Assay results as given in PubChem BioAssay AID1780 (National Center for Advancing Translational Sciences (NCATS), 2009).
Activity calls are given as the source filed them. Calls come from the whole dose curve; as a rule, active = well fitted curve in the direction sought with a large enough effect; inactive = no such curve, though single readings can be large or run the other way.

The compounds below were run against Pyruvate kinase PKM (Homo sapiens) (UniProt P14618) (assay: Confirmation Concentration-Response Assay for Activators of Human Muscle isoform 1 Pyruvate Kinase). Conditions: purified hPK-M1, Kinase-Glo ATP luminescence, 1 h; series mostly up to 57.5 µM.
Pyruvate kinase PKM (Homo sapiens), sequence (P14618 whole entry, looked up, canonical isoform): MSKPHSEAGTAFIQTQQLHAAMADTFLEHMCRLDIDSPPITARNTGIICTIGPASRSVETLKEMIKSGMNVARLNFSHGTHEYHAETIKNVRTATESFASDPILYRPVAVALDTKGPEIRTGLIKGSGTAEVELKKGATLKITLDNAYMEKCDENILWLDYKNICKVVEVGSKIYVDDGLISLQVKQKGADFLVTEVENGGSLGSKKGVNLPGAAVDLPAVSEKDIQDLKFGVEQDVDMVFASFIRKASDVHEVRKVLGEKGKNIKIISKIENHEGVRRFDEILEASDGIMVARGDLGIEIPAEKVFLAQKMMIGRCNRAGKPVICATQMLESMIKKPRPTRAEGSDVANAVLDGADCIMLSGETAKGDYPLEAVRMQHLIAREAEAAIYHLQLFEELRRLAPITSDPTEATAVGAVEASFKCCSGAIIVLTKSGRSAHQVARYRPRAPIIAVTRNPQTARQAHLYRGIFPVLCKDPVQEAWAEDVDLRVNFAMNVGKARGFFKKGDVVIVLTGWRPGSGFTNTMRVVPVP
Source text: Confirmatory assay NIH Chemical Genomics Center [NCGC] Matthew G. Vander Heiden, M.D., Ph.D. [Harvard Medical School, 77 Avenue Louis Pasteur, Boston, MA 02115] NCGC Assay Overview: Human pyruvate kinase […] (hPK-M1) enzyme was supplied as a highly purified (>95% pure) preparation from Harvard Medical School and assayed for its ability to generate ATP from ADP using phosphoenolpyruvate (PEP) as a substrate. ATP generation was detected in a coupled reaction by luciferase-mediated luminescence, an ATP-dependent process. Pyruvate kinase substrates, PEP and ADP, were present in the assay at Km and approximately 10-fold below Km respectively. The enzyme was assayed at an intermediate level of activity to screen for both inhibitors and activators.
NCGC Assay Protocol Summary for M1-isoform: Three uL of substrate mix (at r.t.) in assay buffer (50 mM Imidazole pH7.2, 50 mM KCl, 7 mM MgCl2, 0.01% Tween 20, 0.05% BSA) was dispensed into white solid bottom 1,536 well microtiter plates so that the final concentrations of substrates in the assay were 0.1 mM ADP and 0.5 mM PEP. 23 nL of compound were delivered by a pin tool and 1 uL of enzyme mix (final concentration of 1 nM) in assay buffer (4 degree Celsius) was added. Plates were incubated at room temperature for 1 hour. Two uL of detection mix (Kinase-Glo, Promega; at 4 degree Celsius protected from light) was added and luminescence read by a ViewLux (Perkin Elmer) at 1 second exposure/plate. Data were normalized to the uninhibited (row 31). Additionally, a no enzyme and 5-fold enzyme control was dispensed in row 32, split equally between the two conditions.

outcome, inactive:
O=S(=O)(NC1CCC(NS(=O)(=O)c2c(F)cccc2F)CC1)c1ccc2c(c1)OCCO2 (stereo not given)
Cc1nc2ccc(S(=O)(=O)N3CCN(S(=O)(=O)c4c(F)cccc4F)CC3)cc2s1
Cn1c2cc(S(C)=O)sc2c2cnn(Cc3ccccc3F)c(=O)c21 (stereo not given)
O=S(=O)(c1ccc2c(c1)OCCO2)N1CCN(S(=O)(=O)c2ccccc2F)CC1
CCn1c2cc(C)sc2c2cnn(Cc3ccccc3F)c(=O)c21
Cc1cc2c(s1)c1cnn(Cc3ccc(F)cc3F)c(=O)c1n2C
O=S(=O)(c1cccc(F)c1)N1CCN(S(=O)(=O)c2ccc3c(c2)OCCO3)CC1
Cc1cc2c(s1)c1cnn(Cc3ccc(F)cc3)c(=O)c1n2C
CC(O)c1cc2c(s1)c1cnn(Cc3ccccc3F)c(=O)c1n2C (stereo not given)
C[C@H]1CN(S(=O)(=O)c2ccc3c(c2)OCCO3)CCN1S(=O)(=O)c1c(F)cccc1F
Cc1cc2c(s1)c1cnn(Cc3cc(C(F)(F)F)cc(Cl)c3F)c(=O)c1n2C
Cc1cc2c(s1)c1cnn(Cc3ccc(C(F)(F)F)cc3)c(=O)c1n2C
CN1CCOc2ccc(S(=O)(=O)N3CCN(S(=O)(=O)c4c(F)cccc4F)CC3)cc21
Cn1c2ccsc2c2cnn(Cc3ccccc3F)c(=O)c21
COc1cc(F)c(S(=O)(=O)N2CCN(S(=O)(=O)c3ccc4c(c3)OCCO4)CC2)c(F)c1
CSc1cc2c(s1)c1cnn(Cc3ccccc3F)c(=O)c1n2C
Cc1cc2c(s1)c1cnn(Cc3c(F)cccc3F)c(=O)c1n2C
CC(=O)Nc1cc2c(s1)c1cnn(Cc3ccccc3F)c(=O)c1n2C
O=S(=O)(NCC1CN(S(=O)(=O)c2c(F)cccc2F)C1)c1ccc2c(c1)OCCO2
O=C1CN(S(=O)(=O)c2c(F)cccc2F)CCN1S(=O)(=O)c1ccc2c(c1)OCCO2
O=S(=O)(c1ccc2c(c1)OCCO2)N1CCN(S(=O)(=O)c2c(F)ccc(O)c2F)CC1
O=S(=O)(c1c(F)cccc1F)N1CCN(S(=O)(=O)c2c(F)cccc2F)CC1
O=S(=O)(c1cccc(C(F)(F)F)c1)N1CCN(S(=O)(=O)c2ccc3c(c2)OCCO3)CC1
O=S(=O)(c1ccc2c(c1)OCCO2)N1CCN(S(=O)(=O)c2ccccn2)CC1
Cc1cc2c(s1)c1cnn(Cc3cccc(F)c3)c(=O)c1n2C
O=S(=O)(c1ccc2ccccc2c1)N1CCN(S(=O)(=O)c2c(F)cccc2F)CC1
O=S(=O)(NC1CCN(S(=O)(=O)c2ccc3c(c2)OCCO3)C1)c1c(F)cccc1F (stereo not given)
COc1ccc(S(=O)(=O)N2CCN(S(=O)(=O)c3ccc4c(c3)OCCO4)CC2)cc1
Cn1c2ccsc2c2ncn(Cc3ccccc3F)c(=O)c21
Cn1ccc2cc(S(=O)(=O)N3CCN(S(=O)(=O)c4c(F)cccc4F)CC3)ccc21
COc1ccc(Cn2ncc3c4sc(C)cc4n(C)c3c2=O)cc1
CC(C)c1cc2c(s1)c1cnn(Cc3ccccc3F)c(=O)c1n2C
O=S(=O)(NCCCCCNS(=O)(=O)c1c(F)cccc1F)c1ccc2c(c1)OCCO2
Cc1cc2c(s1)c1cnn(Cc3cccc(Cl)c3)c(=O)c1n2C
Cn1c2cc(CO)sc2c2cnn(Cc3ccccc3F)c(=O)c21
O=C(c1ccc2c(c1)OCCO2)N1CCN(S(=O)(=O)c2c(F)cccc2F)CC1
CCc1cc2c(s1)c1cnn(Cc3ccccc3F)c(=O)c1n2C
O=S(=O)(NCCCCNS(=O)(=O)c1c(F)cccc1F)c1ccc2c(c1)OCCO2
Cc1ccc(Cn2ncc3c4sc(C)cc4n(C)c3c2=O)c(C)c1
O=S(=O)(NCCNS(=O)(=O)c1c(F)cccc1F)c1ccc2c(c1)OCCO2
